The results in this text go back to PubChem BioAssay.

A short description of assay [1]: small molecules captured by biotinylated probe aFSTL3 – biochemical, small-molecule microarray, fluorescence 635/667, stem cell growth factor project, primary screen (AID 1064).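 Also: measures binding of the biotinylated anti-FSTL3 antibody to printed compounds.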 The conditions noted are these: higher = more signal.
Assay [2] in a line: binders from COS7 lysate, DM2A8 probe, primary screen, torsin A project, cell lysate, small-molecule microarray, fluorescence 635/667 (AID 1065). The settings on record: higher = more signal, COS7 lysate expressing mutant human TOR1A.
A short description of assay [3]: small molecules captured by biotinylated probe aFGF2 – biochemical, small-molecule microarray, fluorescence 635/667, stem cell growth factor project, primary screen (AID 1067).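 Also: measures binding of biotinylated aFGF2 protein to printed compounds on slides; z-score merges feature fluorescence and signal-to-noise across triplicate slides.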 The conditions noted are these: higher = more signal.
Assay [4] in a line: small molecules captured by biotinylated probe aFGF10 – biochemical, small-molecule microarray, fluorescence 635/667, stem cell growth factor project, primary screen (AID 1071).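 Also: score merges 667 nm spot intensity and signal to noise from triplicate slides.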 The settings on record: higher = more signal.
Assay [5] concerns the target Neurogenic locus notch homolog protein 2 (Homo sapiens) (UniProt Q04721). In words: small molecules binding Notch2 protein – biochemical, small-molecule microarray, 635 nm fluorescence, stem cell growth factors, primary screen (AID 1073). The conditions noted are these: higher = more signal.
Assay [6] addresses Pro-neuregulin-1, membrane-bound isoform (Homo sapiens) (UniProt Q02297). Description: small molecules binding neuregulin-1 protein – biochemical, small-molecule microarray, fluorescence 635/667, psychiatric disease protein project, primary screen (AID 1075).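 Also: score combines 667 nm spot fluorescence with signal to noise.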 The settings on record: NRG1 binding, 635 nm fluorescence, higher = more signal.
Assay [7] relates to Neuregulin-1 EGF-like domain. In words: small molecules binding NRG1 EGF domain – biochemical, small-molecule microarray, 635 nm fluorescence, primary screen (AID 1081).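 Also: binding of the protein to compounds printed on small-molecule microarray slides.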 The conditions noted are these: higher = more signal.
Assay [8] in a line: FRG1 expression reporter modulators in myotubes – cell-based, C2C12 myotubes, firefly/Renilla luciferase, luminescence, FRG1 inhibition for FSHD, primary screen (AID 1084). The settings on record: FRG1 promoter luciferase, higher = more signal, called active from +8 up or from −8 down.
Assay [9] in a line: small molecules captured by biotinylated probe aFST – biochemical, small-molecule microarray, fluorescence 635/667, stem cell growth factor project, primary screen (AID 1086).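 Also: score merges 667 nm fluorescence with signal-to-noise of each printed compound spot.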 The settings on record: higher = more signal.
Assay [10] is described as follows: binders of probe aHhip on microarray, primary screen, stem cell growth factor project, biochemical, small-molecule microarray, fluorescence 635/667 (AID 1087).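 Also: score merges spot fluorescence at 667nm with spot signal to noise ratio.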 The settings on record: higher = more signal.
The subject of assay [11] is PRMT1 (protein arginine N-methyltransferase 1). In words: small molecules binding arginine methyltransferase PRMT1 – biochemical, small-molecule microarray, 635 nm fluorescence, primary screen (AID 1088).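 Also: binding of Prmt1 protein to compounds spotted on small-molecule microarray slides.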 The settings on record: higher = more signal.
The nature of assay [12]: growth effects on S. cerevisiae YJM789 – YJM789 clinical isolate, OD600, 24 h, basal, primary screen (AID 1089).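 Also: growth of clinical yeast isolate S. cerevisiae YJM 789 seeded 1000 cells per well; test concentration not given here.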 The conditions noted are these: higher = more signal, called active from +8 up or from −8 down.
Assay [13] in a line: S. pombe growth modifiers, basal conditions – strain 972, OD600, 24 h, no modulator, primary screen (AID 1090).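 Also: basal condition with compound alone and no growth modifier present; test concentration not given here.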 The conditions noted are these: S. pombe 972 growth, higher = more signal, called active from +8 up or from −8 down.
A short description of assay [14]: budding yeast growth modifiers under rapamycin – strain BY4716, OD600, 96 h, primary screen (AID 1091). Also: test concentration not given here. The settings on record: S. cerevisiae BY4716 + rapamycin, higher = more signal, called active from +8 up or from −8 down.
Assay [15] addresses Torsin-1A-interacting protein 2 (Homo sapiens) (UniProt Q8NFQ8). In words: small molecules binding lysate-expressed LULL1 – cell lysate, human LULL1 lysate, 635/667 nm fluorescence, primary screen (AID 1092).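 Also: probe is lysate of COS7 cells overexpressing human LULL1; score merges per-feature 667 nm fluorescence with signal-to-noise.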 The conditions noted are these: small-molecule microarray, hLULL1 lysate binding, 635 nm fluorescence; higher = more signal.
A short description of assay [16]: optical density change of DRC41 E. coli – strain DRC41, OD650, 24 h, E. coli filamentation project, primary screen (AID 1093).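 Also: MC1000 strain lacking acrAB efflux and sulA so SOS filamentation is blocked; test concentration not given here.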 The settings on record: E. coli DRC41 growth, higher = more signal, called active from +8 up or from −8 down.
Assay [17] is described as follows: probe aLefty2 binding to arrayed compounds – biochemical, biotinylated probe, 635/667 nm fluorescence, primary screen (AID 1094).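 Also: score merges spot fluorescence near 667 nm with spot signal-to-noise ratio.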 The settings on record: small-molecule microarray, higher = more signal.
Assay [18] concerns Noggin (protein binding on small-molecule microarray). In words: small molecules binding Noggin protein – biochemical, 635/667 nm fluorescence, primary screen (AID 1095).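 Also: score merges 667 nm feature fluorescence with signal to noise over triplicate slides.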 The settings on record: 635 nm fluorescence, higher = more signal.
Assay [19] addresses Neurogenic locus notch homolog protein 3 (Homo sapiens) (UniProt Q9UM47). In words: small molecules binding NOTCH3 protein – biochemical, 635/667 nm fluorescence, primary screen (AID 1096). The conditions noted are these: small-molecule microarray, 635 nm fluorescence, higher = more signal.
The nature of assay [20]: probe aEGFR binding to arrayed compounds – biochemical, biotinylated probe, 635/667 nm fluorescence, primary screen (AID 1097).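 Also: probe is a biotinylated anti-EGFR antibody binding compounds printed on slides; score combines fluorescence near 667 nm and signal to noise of each spot.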 The settings on record: small-molecule microarray, higher = more signal.

Calls of active or inactive are those of the source.

Chain of Neurogenic locus notch homolog protein 3 (Homo sapiens) (Q9UM47 whole entry, looked up): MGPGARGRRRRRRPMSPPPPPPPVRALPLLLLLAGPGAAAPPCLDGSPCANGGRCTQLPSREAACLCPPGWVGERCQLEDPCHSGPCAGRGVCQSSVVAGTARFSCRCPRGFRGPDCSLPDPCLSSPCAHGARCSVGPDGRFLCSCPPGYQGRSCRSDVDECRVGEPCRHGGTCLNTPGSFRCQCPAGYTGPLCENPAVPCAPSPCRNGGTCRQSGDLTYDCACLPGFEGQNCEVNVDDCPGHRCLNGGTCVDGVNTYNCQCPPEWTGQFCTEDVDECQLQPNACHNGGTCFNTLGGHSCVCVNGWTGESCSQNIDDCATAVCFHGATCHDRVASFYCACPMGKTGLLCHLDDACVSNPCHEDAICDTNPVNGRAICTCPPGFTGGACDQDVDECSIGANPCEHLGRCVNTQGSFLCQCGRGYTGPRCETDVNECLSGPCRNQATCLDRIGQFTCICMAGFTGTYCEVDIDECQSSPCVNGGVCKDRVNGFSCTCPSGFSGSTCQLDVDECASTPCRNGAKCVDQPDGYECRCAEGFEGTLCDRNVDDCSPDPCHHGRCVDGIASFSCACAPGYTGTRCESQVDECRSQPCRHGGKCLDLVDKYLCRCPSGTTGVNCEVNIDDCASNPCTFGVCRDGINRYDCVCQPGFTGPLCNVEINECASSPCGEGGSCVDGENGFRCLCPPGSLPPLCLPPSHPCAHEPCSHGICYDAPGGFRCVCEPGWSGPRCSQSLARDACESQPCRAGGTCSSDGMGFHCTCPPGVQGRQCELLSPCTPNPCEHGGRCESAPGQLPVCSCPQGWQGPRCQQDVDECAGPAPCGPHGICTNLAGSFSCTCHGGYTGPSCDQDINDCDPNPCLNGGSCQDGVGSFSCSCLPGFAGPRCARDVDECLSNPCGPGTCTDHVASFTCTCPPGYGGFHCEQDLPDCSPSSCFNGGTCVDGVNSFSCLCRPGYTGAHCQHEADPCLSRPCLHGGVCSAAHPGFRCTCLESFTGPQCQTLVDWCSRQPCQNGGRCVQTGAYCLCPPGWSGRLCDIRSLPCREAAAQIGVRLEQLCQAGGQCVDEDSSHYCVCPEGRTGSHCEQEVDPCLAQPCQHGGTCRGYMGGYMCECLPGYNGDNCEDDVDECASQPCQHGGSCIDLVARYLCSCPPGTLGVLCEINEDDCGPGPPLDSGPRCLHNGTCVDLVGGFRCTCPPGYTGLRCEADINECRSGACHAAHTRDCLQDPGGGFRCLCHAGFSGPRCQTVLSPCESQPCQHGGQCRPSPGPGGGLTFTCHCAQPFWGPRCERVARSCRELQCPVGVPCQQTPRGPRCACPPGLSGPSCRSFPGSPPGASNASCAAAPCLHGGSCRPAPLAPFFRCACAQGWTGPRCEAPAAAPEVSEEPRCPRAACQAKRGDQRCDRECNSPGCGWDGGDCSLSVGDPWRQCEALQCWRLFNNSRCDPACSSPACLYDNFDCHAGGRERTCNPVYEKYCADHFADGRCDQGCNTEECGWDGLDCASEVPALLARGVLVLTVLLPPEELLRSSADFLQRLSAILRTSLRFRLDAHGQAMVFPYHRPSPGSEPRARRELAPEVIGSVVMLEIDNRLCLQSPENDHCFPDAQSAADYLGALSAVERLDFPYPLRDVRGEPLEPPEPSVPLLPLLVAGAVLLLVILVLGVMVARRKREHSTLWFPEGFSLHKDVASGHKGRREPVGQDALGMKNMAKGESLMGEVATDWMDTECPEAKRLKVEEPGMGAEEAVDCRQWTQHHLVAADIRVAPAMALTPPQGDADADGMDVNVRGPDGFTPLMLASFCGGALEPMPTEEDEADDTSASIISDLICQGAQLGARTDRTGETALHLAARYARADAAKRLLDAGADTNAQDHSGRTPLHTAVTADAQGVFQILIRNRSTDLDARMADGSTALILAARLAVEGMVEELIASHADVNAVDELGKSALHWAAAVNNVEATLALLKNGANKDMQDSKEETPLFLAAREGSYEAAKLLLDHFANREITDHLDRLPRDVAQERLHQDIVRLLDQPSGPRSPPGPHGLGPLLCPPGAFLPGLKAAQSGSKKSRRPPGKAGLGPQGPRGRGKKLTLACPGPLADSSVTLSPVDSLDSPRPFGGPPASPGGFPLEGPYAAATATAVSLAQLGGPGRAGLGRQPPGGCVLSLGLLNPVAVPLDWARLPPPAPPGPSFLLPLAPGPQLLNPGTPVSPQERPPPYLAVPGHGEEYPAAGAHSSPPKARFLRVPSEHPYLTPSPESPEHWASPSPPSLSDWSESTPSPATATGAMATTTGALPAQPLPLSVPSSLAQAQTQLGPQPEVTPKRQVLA
Chain of Pro-neuregulin-1, membrane-bound isoform (Homo sapiens) (Q02297 whole entry, looked up, the tested form may be a part, canonical isoform): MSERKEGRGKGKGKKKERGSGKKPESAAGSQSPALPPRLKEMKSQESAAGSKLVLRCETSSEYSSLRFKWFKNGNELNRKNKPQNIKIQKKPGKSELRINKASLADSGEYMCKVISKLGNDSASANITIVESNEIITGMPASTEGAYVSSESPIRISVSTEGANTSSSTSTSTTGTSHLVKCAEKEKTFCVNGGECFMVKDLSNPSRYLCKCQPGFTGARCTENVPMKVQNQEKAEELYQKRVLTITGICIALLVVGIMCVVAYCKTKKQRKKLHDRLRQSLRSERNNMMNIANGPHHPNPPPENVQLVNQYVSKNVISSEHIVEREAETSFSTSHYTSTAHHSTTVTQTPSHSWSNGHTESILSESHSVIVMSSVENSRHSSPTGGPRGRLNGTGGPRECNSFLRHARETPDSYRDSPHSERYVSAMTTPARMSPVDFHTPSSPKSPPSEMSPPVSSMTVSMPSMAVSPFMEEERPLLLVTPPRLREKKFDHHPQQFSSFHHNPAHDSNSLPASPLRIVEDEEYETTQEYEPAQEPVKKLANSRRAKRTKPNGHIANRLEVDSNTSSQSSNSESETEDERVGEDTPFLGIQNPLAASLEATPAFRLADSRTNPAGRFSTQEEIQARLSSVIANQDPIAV
Chain of Torsin-1A-interacting protein 2 (Homo sapiens) (Q8NFQ8 whole entry, looked up): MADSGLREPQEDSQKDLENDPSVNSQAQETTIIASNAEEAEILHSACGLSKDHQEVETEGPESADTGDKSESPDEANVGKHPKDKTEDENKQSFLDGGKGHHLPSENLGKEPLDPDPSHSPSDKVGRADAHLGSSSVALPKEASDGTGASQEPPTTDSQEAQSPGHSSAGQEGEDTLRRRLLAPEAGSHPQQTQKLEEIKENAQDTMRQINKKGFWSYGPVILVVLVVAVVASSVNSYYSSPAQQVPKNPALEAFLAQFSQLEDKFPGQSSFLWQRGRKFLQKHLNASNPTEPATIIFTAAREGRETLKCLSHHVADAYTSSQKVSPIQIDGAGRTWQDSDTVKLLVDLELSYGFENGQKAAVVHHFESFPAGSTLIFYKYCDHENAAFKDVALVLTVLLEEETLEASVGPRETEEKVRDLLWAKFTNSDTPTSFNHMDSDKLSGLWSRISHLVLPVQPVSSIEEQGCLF

On to `COCCOC(=O)N1C(=O)[C@@]2(c3ccccc31)[C@H](c1ccccc1OCCO)N1[C@H](c3ccccc3)[C@H](c3ccccc3)OC(=O)[C@H]1[C@@H]2C(=O)Nc1nc2ccccc2s1`, for which the composite z-score was -0.223 in assay [1]; 1.03 in assay [2]; 0.0186 in assay [3]; 1.11 in assay [4]; 1.02 in assay [5]; 0.961 in assay [6]. Moreover, the composite z-score in [7] was 1.21; in [9], 0.215; in assay [10], 0.0274; in assay [11], 1.56; in assay [15] it was 2.25; in assay [17], -0.0285. For the same molecule, the composite z-score is 1.47 in [18], 1.09 in assay [19] and -0.0244 in assay [20]. For the same molecule, the z-score in [8] was -1.02 (inactive); in [12], 1.68 (inactive); in [13], 0.981 (inactive); in assay [14] it was 4.61 (inactive); in assay [16] it was 2.25 (inactive).
For `C=CCOC(=O)[C@@H]1[C@H]2C(=O)O[C@H](c3ccccc3)[C@H](c3ccccc3)N2[C@H](c2ccc(OCCOC(=O)[C@@H]3C[C@@H]4C(=O)N[C@@H](CCCCN(C)C)C(=O)N4[C@@H]3c3ccc(O)cc3)cc2)[C@@]12C(=O)Nc1ccc(I)cc12`, the composite z-score in [1] is -0.317; in assay [2] it was 0.25; in assay [3], -0.0216; in assay [4], 0.347; in assay [5], 1.2; in assay [6], 1.11. Also, the composite z-score in [7] was 1.2; in [9] it was 0.171; in [10], -0.108; in assay [11], 1.51; in assay [15], 2.95; in [17], -0.119. Moreover, the composite z-score was found to be 1.24 in [18], 1.11 in assay [19] and 0.0727 in [20]. For the same molecule, the z-score is 0.0976 (inactive) in [8]; 0.767 (inactive) in [12]; -0.858 (inactive) in [13]; 1.51 (inactive) in assay [14]; -0.907 (inactive) in assay [16].
As for `COc1ccc(C(O)C2C=CC3C(=O)N(c4ccccc4)C(=O)C3N2Nc2ccc(C(C)C)cc2)cc1OCc1ccccc1` (stereo not given), the composite z-score in assay [1] was 0.838; in assay [2], 0.369; in assay [3], 0.227; in assay [4], 1.08; in [5], 1.61; in [6], 1.26. Also, the composite z-score in [7] was 1.1; in assay [9], 1.62; in assay [10], -0.168; in assay [11] it was 1.61; in assay [15], 2.97; in [17], 0.308. Moreover, the composite z-score in assay [18] amounted to 0.112; in assay [19], 1.03; in assay [20] it was 0.339. Also, the z-score in assay [8] is -1.44 (inactive); in assay [12], 0.345 (inactive); in assay [13], 0.309 (inactive); in [14], -0.707 (inactive); in assay [16], -3.72 (inactive).
As to `COc1ccc([Si](C)(C)[C@@H]2[C@@H](CCO)O[C@]3(C(=O)N(Cc4ccc(N5C(=O)COc6ccccc65)cc4)c4ccccc43)[C@H]2C)cc1`, the composite z-score in assay [1] is -0.0069; in assay [2], 0.408; in assay [3], -0.0474; in assay [4], 1.24; in [5] it was 1.18; in assay [6] it was 1.01. Besides, the composite z-score was 1.17 in assay [7]; 0.288 in assay [9]; 0.0373 in assay [10]; 1.5 in [11]; 2.44 in [15]; -0.0375 in [17]. The composite z-score in assay [18] came to 1.17; in assay [19], 0.767; in assay [20] it was 0.0192. Also, the z-score is -2.74 (inactive) in assay [8]; 3.6 (inactive) in [12]; -0.0953 (inactive) in [13]; 35.7 (active) in assay [14]; 0.49 (inactive) in [16].
`COc1ccc(CCNC(=O)[C@@]2(C)c3ccccc3C(=O)N(Cc3cc(F)cc(C(F)(F)F)c3)[C@H]2c2ccc(CO)cc2)cc1`: the composite z-score in [1] is 0.498; in [2], -0.518; in [3] it was 0.0046; in assay [4] it was -0.23; in assay [5], 0.146; in assay [6], 0.499. The composite z-score in assay [7] was 0.969; in assay [9], -0.247; in [10], 0.156; in assay [11], 0.117; in assay [15] it was 2.3; in [17], -0.0112. Also, the composite z-score in assay [18] was -0.969; in assay [19], -0.42; in assay [20] it was -0.0549. Besides, the z-score in assay [8] was -3.42 (inactive); in assay [12] it was -0.143 (inactive); in [13] it was -0.995 (inactive); in assay [14], 0.882 (inactive); in [16] it was 0.449 (inactive).
